Test results reported in PubChem BioAssay AID720555 (National Center for Advancing Translational Sciences (NCATS), 2013).
Values joined by “and” are separate entries in the source; they are usually repeats but may differ in a detail not shown here. Identical values can stand only once. Inconclusive results are not listed. Active and inactive are the calls of the source. Calls follow the shape of the dose curve; as a rule, active = well fitted inhibition curve with a large enough effect; inconclusive = small, poorly fitted or top-dose-only effect; inactive = no such curve, though single readings can be large or run the other way.

target: RecQ-like DNA helicase BLM (Homo sapiens) (UniProt P54132); experiment: qHTS for Inhibitors of Bloom's syndrome helicase (BLM): Helicase DNA unwinding fluorescent orthogonal confirmatory assay for SAR; conditions: fluorescence, orthogonal confirmation; series mostly up to 55.6 µM; activity change, negative = inhibition: at the top concentration
Sequence (P54132 whole entry, looked up): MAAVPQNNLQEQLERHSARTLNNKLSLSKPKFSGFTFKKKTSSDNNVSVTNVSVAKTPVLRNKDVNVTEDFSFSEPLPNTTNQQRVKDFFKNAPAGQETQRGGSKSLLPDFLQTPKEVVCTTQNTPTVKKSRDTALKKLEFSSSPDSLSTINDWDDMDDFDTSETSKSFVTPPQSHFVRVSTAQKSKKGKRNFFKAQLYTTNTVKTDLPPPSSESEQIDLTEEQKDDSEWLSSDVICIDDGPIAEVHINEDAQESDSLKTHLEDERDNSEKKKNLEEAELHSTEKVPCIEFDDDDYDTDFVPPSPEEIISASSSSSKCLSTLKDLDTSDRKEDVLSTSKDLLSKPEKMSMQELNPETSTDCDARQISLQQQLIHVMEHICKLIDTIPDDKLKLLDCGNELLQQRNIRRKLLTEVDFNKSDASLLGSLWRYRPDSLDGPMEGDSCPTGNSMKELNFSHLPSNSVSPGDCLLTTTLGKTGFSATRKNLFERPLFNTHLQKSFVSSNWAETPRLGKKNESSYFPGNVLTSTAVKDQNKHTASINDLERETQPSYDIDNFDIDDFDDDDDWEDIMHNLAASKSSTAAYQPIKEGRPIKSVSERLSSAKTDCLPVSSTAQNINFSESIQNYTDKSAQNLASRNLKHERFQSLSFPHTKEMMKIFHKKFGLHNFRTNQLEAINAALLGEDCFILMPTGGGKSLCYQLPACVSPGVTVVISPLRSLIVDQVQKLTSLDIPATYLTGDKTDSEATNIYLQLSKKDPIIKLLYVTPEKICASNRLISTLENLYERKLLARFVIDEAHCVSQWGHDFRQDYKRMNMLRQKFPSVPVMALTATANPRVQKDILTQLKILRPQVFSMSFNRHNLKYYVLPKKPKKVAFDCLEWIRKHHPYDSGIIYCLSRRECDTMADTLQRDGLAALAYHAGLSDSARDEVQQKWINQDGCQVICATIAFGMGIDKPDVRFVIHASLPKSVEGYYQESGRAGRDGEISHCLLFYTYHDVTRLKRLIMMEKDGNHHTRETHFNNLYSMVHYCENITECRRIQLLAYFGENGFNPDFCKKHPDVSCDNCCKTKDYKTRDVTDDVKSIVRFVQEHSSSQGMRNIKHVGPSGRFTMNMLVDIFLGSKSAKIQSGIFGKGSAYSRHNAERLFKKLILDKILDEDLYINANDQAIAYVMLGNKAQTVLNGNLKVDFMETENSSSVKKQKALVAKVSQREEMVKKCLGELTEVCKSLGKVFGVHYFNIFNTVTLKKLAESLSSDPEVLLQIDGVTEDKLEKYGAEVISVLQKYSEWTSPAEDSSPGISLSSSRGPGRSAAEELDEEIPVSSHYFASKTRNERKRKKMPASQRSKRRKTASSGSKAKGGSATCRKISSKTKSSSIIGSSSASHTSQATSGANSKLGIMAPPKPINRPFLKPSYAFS
Description: Human RecQ DNA helicases participate in maintenance of genome stability and DNA repair. While other types of helicases have been explored as targets for drug development, members of the RecQ family have remained less well characterized. Mutations of the Bloom helicase gene have been associated with the rare human genetic disease called Bloom syndrome. […] Moreover, identified inhibitors can be used in cells and animal models to examine the consequences of inhibition on the survival of cancer cells where it has been shown that BLM plays an important role.
A fluorescence-based, biochemical assay in 1536 well format was developed to evaluate inhibition of BLM DNA unwinding activity. This assay was used to screen the MLPCN library. The resulting compounds were subjected to orthogonal and secondary biochemical assays to triage the initial hits, to classify compounds based on mode of action and to derive structure activity relationships (SARs) of candidate effectors. The data herein is the result of the Helicase DNA unwinding fluorescent orthogonal confirmatory assay. This fluorescent-based assay employs a purified BLM enzyme and utilizes gel electrophoresis to monitor the helicase-mediated unwinding of a fluorescently-labeled DNA substrate. For this assay decrease in the single-stranded DNA product band on the gel = inhibition of the BLM helicase activity. Inhibition is the desired outcome for this assay.
NIH Chemical Genomics Center [NCGC]
NIH Molecular Libraries Probe Centers Network [MLPCN]
Assay Submitter (PI): Opher Gileadi, Structural Genomics Consortium, University of Oxford, UK
Unwinding assay for the BLM helicase was carried out in a reaction buffer containing 50 mM Tris-HCl pH 7.5, 50mM NaCl, 2mM MgCl2, 2mM ATP, 1mM DTT, and 0.1 mg/ml BSA. Optimal substrate and enzyme concentrations as well as reaction times were determined experimentally. All reactions were performed at room temperature and terminated by the addition of loading buffer containing 20mM EDTA and 2.5% bromophenol blue. Reaction products were then separated on 15% non-denaturing polyacrylamide gels in 1x TAE, and the DNA was visualized using the Bio-Rad ChemiDocTM XRS Gel Imager. Substrate and product bands were quantified using ImageJ. The data was normalized against no-inhibitor and no-enzyme controls.

Activity change, negative = inhibition, inactive:
O=C(Nc1ccc2c(c1)OCCO2)Nc1nnc(-c2ccncc2)s1 8.77%
Cc1cc(NC(=O)Nc2nnc(C3CCCCC3)s2)ccc1Cl 8.63%
O=C(Nc1ccc(Cl)c(Cl)c1)Nc1nnc(NC2CCNCC2)s1 80.4%
CC(=O)c1ccc(NC(=O)Nc2nnc(-c3ccncc3)s2)cc1 3.44%
CCCCCCNC(=O)Nc1nnc(-c2ccncc2)s1 7.51%
COc1ccccc1CNC(=O)Nc1nnc(-c2ccncc2)s1 0.3%
CCOc1ccc(NC(=O)Nc2ccc(-c3nc4ccccc4[nH]3)cc2)cc1 -5.73%
Cc1cc(NC(=O)Nc2nnc(C3CCCCC3)s2)ccc1F 2.36%
CN1CCN(c2nnc(NC(=O)Nc3ccc(Cl)c(Cl)c3)s2)CC1 8.47%
O=C(Nc1ccc2ccccc2c1)Nc1nnc(-c2ccccc2Cl)s1 -10.2%
O=C(Nc1ccc(F)c(C(F)(F)F)c1)Nc1ccc(-c2ccncc2)s1 -13.1% [at 53.6 µM]
CCOC(=O)c1cccc(NC(=O)Nc2nnc(-c3ccncc3)s2)c1 10.3%
O=C(Nc1ccc2ccccc2c1)Nc1nnc(-c2ccncc2)o1 -6.58%
COc1ccc(NC(=O)Nc2ccc(-c3nc4ccccc4[nH]3)cc2)cc1OC 10.2%
O=C(Nc1ccc(Cl)c(Cl)c1)Nc1nnc(N2CCNCC2)s1 10.7%
O=C(Nc1ccc2ccccc2c1)Nc1nnc(-c2ccc(Cl)cc2)s1 -10.2%

Potency, active:
O=C(Nc1ccc(Cl)c(C(F)(F)F)c1)Nc1cccc(-c2ccncc2)n1 20 µM
O=C(Nc1ccc2ccccc2c1)Nc1nnc(-c2ccncc2)s1 10 µM
O=C(Nc1ccc(-c2cn[nH]c2)c(C(F)(F)F)c1)Nc1nnc(-c2ccncc2)s1 15.8 µM
O=C(Nc1ccc(Cl)c([N+](=O)[O-])c1)Nc1cccc(-c2ccncc2)n1 2.82 µM
O=C(Nc1ccc(-n2cncn2)c(F)c1)Nc1nnc(-c2ccncc2)s1 14.1 µM
O=C(Nc1ccc(N2CCOCC2)c(C(F)(F)F)c1)Nc1nnc(-c2ccncc2)s1 28.2 µM
Cc1cnccc1-c1nnc(NC(=O)Nc2ccc(F)c(C(F)(F)F)c2)s1 1.26 µM
Cc1cc(NC(=O)Nc2nnc(-c3cccnc3)s2)ccc1Cl 7.94 µM and 3.98 µM
Cc1cc(NC(=O)Nc2nnc(-c3ccncc3)s2)ccc1C#N 3.16 µM
O=C(Nc1nnc(-c2ccncc2)s1)Nc1ccc(Cl)cc1F 28.2 µM
O=C(Nc1nnc(-c2ccncc2)s1)Nc1ccc(Cl)c2ccccc12 14.1 µM
O=c1c(Nc2ccc(Cl)c(Cl)c2)c(Nc2nnc(-c3ccncc3)s2)c1=O 14.1 µM
O=C(Nc1ccc(F)c(C(F)(F)F)c1)Nc1nnc(-c2cccnc2)s1 3.55 µM
Cc1cc(NC(=O)Nc2nnc(-c3cccnc3)s2)ccc1F 25.1 µM
N#CN/C(=N\c1nnc(-c2ccncc2)s1)Nc1ccc(F)c(C(F)(F)F)c1 3.16 µM
N#Cc1cc(NC(=O)Nc2nnc(-c3ccncc3)s2)ccc1Br 0.501 µM
O=C(Nc1ccc(Br)c(Br)c1)Nc1cccc(-c2ccncc2)n1 0.891 µM
N#Cc1ccc(NC(=O)Nc2nnc(-c3ccncc3)s2)cc1 7.94 µM
O=C(Nc1cccc(C(F)(F)F)c1)Nc1nnc(-c2ccncc2)s1 14.1 µM
O=C(Nc1ccc(Cl)c(Cl)c1)Nc1cccc(-c2ccncc2)n1 3.98 µM
Cc1cc(NC(=O)Nc2nnc(-c3ccncc3)s2)ccc1Br 12.6 µM
Cc1cc(NC(=O)Nc2cccc(-c3ccncc3)n2)ccc1Cl 4.47 µM and 3.55 µM
Cc1cc(Nc2c(Nc3nnc(-c4ccncc4)s3)c(=O)c2=O)ccc1Cl 22.4 µM
O=C(Nc1ccc(F)c(C(F)(F)F)c1)Nc1cccc(-c2ccncc2)n1 4.47 µM
